VLA-4 inh = inhibition in human VLA-4 binding assay, primary screen, VLA-4 allosteric modulator project, MLPCN library, flow cytometry, VLA-4 expressing cells; ligand binding flow cytometry; inhibition, % (about 7 µM as worked out from the volumes in the protocol); actives 0.2% (n = 330,000); in the data active = inhibition above about 50%
Target sequence (P13612 whole entry, looked up): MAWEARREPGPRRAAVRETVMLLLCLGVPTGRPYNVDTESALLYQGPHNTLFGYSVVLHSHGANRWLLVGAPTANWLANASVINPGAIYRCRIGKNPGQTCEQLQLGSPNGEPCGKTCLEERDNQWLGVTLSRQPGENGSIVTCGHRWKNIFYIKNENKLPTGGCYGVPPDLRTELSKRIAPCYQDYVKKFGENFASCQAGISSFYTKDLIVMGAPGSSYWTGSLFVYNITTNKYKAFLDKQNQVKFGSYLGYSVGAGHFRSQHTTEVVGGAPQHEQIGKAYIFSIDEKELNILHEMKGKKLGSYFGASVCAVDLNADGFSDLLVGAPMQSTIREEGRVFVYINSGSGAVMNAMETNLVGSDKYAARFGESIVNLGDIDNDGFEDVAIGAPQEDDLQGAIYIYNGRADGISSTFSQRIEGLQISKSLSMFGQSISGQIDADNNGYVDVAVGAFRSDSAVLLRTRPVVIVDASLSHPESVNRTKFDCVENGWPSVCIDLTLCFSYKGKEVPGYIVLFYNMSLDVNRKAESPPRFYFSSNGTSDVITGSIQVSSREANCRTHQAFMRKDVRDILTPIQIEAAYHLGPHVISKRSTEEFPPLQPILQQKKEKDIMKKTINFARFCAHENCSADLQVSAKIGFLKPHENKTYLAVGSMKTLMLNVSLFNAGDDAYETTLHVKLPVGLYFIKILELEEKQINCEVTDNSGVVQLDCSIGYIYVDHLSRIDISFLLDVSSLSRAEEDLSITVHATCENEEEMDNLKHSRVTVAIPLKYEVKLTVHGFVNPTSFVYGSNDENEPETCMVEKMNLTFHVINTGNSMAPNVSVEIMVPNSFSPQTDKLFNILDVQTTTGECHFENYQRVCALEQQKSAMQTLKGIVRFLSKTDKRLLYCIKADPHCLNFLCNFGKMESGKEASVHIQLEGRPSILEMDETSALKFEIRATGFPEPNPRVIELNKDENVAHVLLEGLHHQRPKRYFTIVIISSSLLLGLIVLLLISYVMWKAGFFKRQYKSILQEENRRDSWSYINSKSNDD
Pemphigus Ab inh = inhibitors of pemphigus antibody binding to DSG3, primary screen, biochemical, bead-based, flow cytometry, scFv-GFP | actives 0.48% (n = 310,000) | binding (percent of control), % at 10 µM | DSG3-coupled beads, scFv-anti-DSG3-GFP binding; hits give low values;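 active = binding more than 3 SD below its plate's average and above zero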;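 also: hits lower antibody fragment binding to DSG3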
GRK2 aptamer HTS = compounds blocking aptamer binding on GRK2 – biochemical, human GRK2, bead flow cytometry, HTS, primary screen | AID 488847, 2010 | actives 0.59% (n = 330,000) | Beta-adrenergic receptor kinase 1 (Homo sapiens), P25098 | inhibition of aptamer binding, % at 10 µM | FAM-aptamer displacement from GRK2;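 active = inhibition of aptamer binding above 40%, roughly 3 SD of noise, on plates passing a quality check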;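 also: median bead fluorescence of bound FAM aptamer so fluorescent compounds give negative values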
PREPL inhibitor = PREPL enzyme inhibitors, primary screen, biochemical, fluorescence polarization; inhibition, % at 5.96 µM; recombinant PREPL, fluorescence polarization activity-based probe; AID 2751, 2010; Prolyl endopeptidase-like (Homo sapiens), Q4J6C6; actives 0.68% (n = 320,000); in the data active = inhibition above about 43%;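 also: 0% = enzyme with DMSO and 100% = wells lacking enzyme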
JMJD2C inh = inhibitors of GASC-1 histone demethylase, primary screen, biochemical, fluorescence, DELFIA europium; actives 0.069% (n = 330,000); GST-JMJD2C(1-420) H3K9me3 demethylation; Lysine-specific demethylase 4C (Homo sapiens), Q9H3R0; inhibition, % at 2.35 µM;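 active = more than half of a compound's replicate wells show inhibition beyond 50%, single wells judged on their own value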;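 also: signal counts dimethyl H3K9 product captured on neutravidin plate; 0% = median of DMSO wells and 100% = 0.3 times that DMSO median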
Numbers without * were called inactive; i = inactive; ? = inconclusive; nt = no result shown. In the library only some 1.6% were active in any assay of this set; here they are far more common.

SMILES	VLA-4 inh	Pemphigus Ab inh	GRK2 aptamer HTS	PREPL inhibitor	JMJD2C inh
COc1ccc(-c2[nH]c(-c3ccc(Cl)cc3)nc2SCC(=O)Nc2nccs2)cc1	-2	73*	0	18	0
COCCCNC(=O)c1c(N)n(-c2ccccc2)c2nc3ccccc3nc12	-8	102	1	13	20
Cc1ccc(N=Nc2c(N)n(-c3ccccc3)[nH]c2=O)cc1	-4	-0.7*	0	23	-3
O=C(C1CC1)N1CCc2cc(Br)cc(S(=O)(=O)NCc3ccc4c(c3)OCO4)c21	0	?	0	3	-11
O=C(OCc1nnc(-c2ccccc2)o1)c1cc(Cl)ccc1[N+](=O)[O-]	4	103	1	17	-3
CCCCn1c(=O)[nH]c(=O)c2c1nc(-c1cc3c(cc1Br)OCO3)n2C	-4	100	2	-4	14
CCCCN1C(=O)C(CC(=O)NCC2CCCCC2)CC(C(=O)N2CCOCC2)=C1C (stereo not drawn)	nt	98	nt	nt	nt
O=S(=O)(Nc1ccc(S(=O)(=O)N2CCCC2)cc1)c1ccccc1Br	3	101	2	-2	6
CCOC(=O)c1c(NC(=O)C2CCCO2)sc2c1CCC2 (stereo not drawn)	-4	101	0	3	52*
CCOc1ccc(NC(=O)c2cc(S(=O)(=O)N3CCCCC3)c[nH]2)cc1	-27	80*	2	7	-3
CCCCCC(=O)Nc1nc(C)c(-c2csc(Nc3cc(Cl)ccc3OC)n2)s1	20	79*	0	16	-5
COc1cc(/C=N/Nc2ccc(S(N)(=O)=O)cc2[N+](=O)[O-])cc(OC)c1O	-3	83*	2	2	-9
CCCCn1c(C)csc1=Nc1cccnc1	7	125	0	7	-5
O=C1COc2ccc(C(=O)COC(=O)CCCOc3ccccc3)cc2N1	nt	82*	nt	nt	nt
O=C(CCS(=O)(=O)c1ccc(Br)cc1)Nc1ccc(Cl)cc1F	-35	101	0	-40	-4
O=C1COc2ccc(-c3csc(NCCc4ccccc4)n3)cc2N1	2	106	0	51*	-1
COc1ccc(S(=O)(=O)n2cnc3ccccc32)cc1	6	109	0	-9	2
COCC(=O)NCc1ccc2c(c1)cc(C)n2C	3	81	20	4	1
O=C1C=C(O)c2c(O)cc(O)c(O)c2C1=O	3	79*	4	30	-13
O=c1c2ccccc2nnn1CSc1nnc(-c2ccc3c(c2)OCO3)o1	-3	?	3	-15	13
CCn1c(C(C#N)/C(=N\S(=O)(=O)c2cccs2)c2ccccc2)nc2ccccc21 (stereo not drawn)	-5	74*	1	-5	3
Cc1c(C(=O)OCC(=O)Nc2cccc(S(N)(=O)=O)c2)oc2c1ccc1ccccc12	-2	97	2	-19	-3
CCc1ccc(S(=O)(=O)/N=C2\C=C(NS(=O)(=O)c3ccccc3)C(=O)c3ccccc32)cc1	nt	49*	nt	nt	-1
O=C(c1cccc(NC2=NC3CS(=O)(=O)CC3S2)c1)N1CCN(c2ccc(F)cc2)CC1 (stereo not drawn)	-7	92	0	12	23
COC(=O)c1ccc(=O)c2nc3/c(=C/O)c(O)cc(=O)c3[nH]c12	-12	50*	67*	25	nt
SMILES	VLA-4 inh	Pemphigus Ab inh	GRK2 aptamer HTS	PREPL inhibitor	JMJD2C inh
COc1ccccc1NC(=O)CSc1nnnn1-c1ccc(F)cc1	0	117	2	11	-8
Cn1c(=O)[nH]c(=O)c2[nH]c(CN3CCN(C(=O)c4ccco4)CC3)nc21	6	96	2	7	2
Oc1c(C=Nc2cccc3cccnc23)sc2ccccc12	i	nt	0	45*	-6
O=C(NC1CCCc2ccccc21)c1ccc(Br)cc1 (stereo not drawn)	15	108	0	-2	58*
O=C(CCN1C(=O)/C(=C/c2ccc(F)cc2)SC1=S)NNC(=O)c1cccnc1	2	88*	5	-56	5
CSc1ncccc1C(=O)OCC(=O)c1ccc(S(=O)(=O)N2CCCCC2)cc1	-1	112	3	3	0
O=c1c2cc(-c3ccccc3)sc2ncn1-n1cccc1	-10	82*	2	-5	-2
CCOC(=O)N/N=C/c1cn(CCCOc2ccc(C)cc2)c2ccccc12	18	-31*	2	9	0
CCN(CC)CCNC(=O)NC(=O)c1ccc(Cl)cc1	1	109	0	5	-2
O=C(Cn1ncc2c([nH]c3ccccc32)c1=O)N1CCN(c2ccccn2)CC1	10	-6.6*	1	-1	-2
CCCC(C(=O)NC1CCCC1)N(C(=O)Cn1nnc(-c2ccc(C)o2)n1)C1CCCC1 (stereo not drawn)	2	90*	2	7	1
Cc1ccc(NS(=O)(=O)c2cccc(C(=O)N3CCCCCCC3)c2)cc1	-5	98	0	4	1
O=C(NCc1ccco1)c1nn2c(C(F)(F)F)cc(-c3cccs3)nc2c1Br	-8	90	19	-4	-4
Cc1cccc(CN2CCC(Oc3ccc(C(=O)N4CCCC4)cc3)CC2)n1	-7	107	2	-2	66*
CCN1CCN(c2nc3c(c(=O)[nH]c(=O)n3C)n2CCSc2nc3ccccc3s2)CC1	16	90	0	40	6
COc1ccc(S(=O)(=O)N2CCN(C(=O)N3CCOCC3)C2C)cc1 (stereo not drawn)	14	106	0	10	-4
N=C1C(c2nc3ccccc3s2)=C(O)CN1NC(=O)c1ccco1	4	76*	0	1	-1
COc1ccc(OCC(O)CNC(=O)c2c(-c3ccccc3)noc2C)cc1 (stereo not drawn)	1	110	0	-3	8
CSc1ccccc1NC(=O)Cn1nnc(-c2ccc(S(C)(=O)=O)cc2)n1	0	79	1	-4	1
Cc1cc(=O)n(CCc2ccccc2)c(O)c1C#N	0	103	4	5	1
CC1=CC(=C(C#N)C#N)C=C(C)N1Cc1ccc(Cl)cc1	6	-3.8*	0	-2	2
COc1ccc(C(C)=O)cc1COc1cc(C)c(Cl)c(C)c1	-4	94	0	8	-3
C=CC[C@@H]1C=C(C)C[C@H](C)C[C@H](OC)[C@H]2O[C@@](O)(C(=O)C(=O)N3CCCC[C@H]3C(=O)O[C@H](/C(C)=C/[C@@H]3CC[C@@H](O)[C@H](OC)C3)[C@H](C)[C@@H](O)CC1=O)[C@H](C)C[C@@H]2OC	13	nt	0	55*	7
Cc1ccc(C(=O)OCC(=O)Nc2cccc(S(=O)(=O)NC3=NCCCCC3)c2)c(C)c1	8	74*	1	34	-4
COc1ccc(N2CCN(C3CCCN(C(=O)c4cccc(C)n4)C3)CC2)cc1 (stereo not drawn)	8	97	0	3	-1
